Molecules are shown by their SMILES. The panel holds about 83,000 compounds, 20% with a hit somewhere; the sample as a whole holds those more often.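 For each line, cells grew in 96-well plates with the test compound present at a single concentration for 48 hours.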 Unmarked numbers belong to inactive results. Activity calls are given as the source filed them. The calls were made as follows: active = growth percent below 10; inactive = the rest.

The assay has as its system MDA-MB-468 breast. Nature of the assay: NCI-60 one-dose screen, 48 h (100 = growth as untreated, 0 = no growth, -100 = all killed). Conditions: 10 µM unless noted.
In the case of `COc1cc2nc(N3CCC[C@H](NC4=CC(=O)c5ccccc5C4=O)C3)nc(N)c2cc1OC`, the growth is -55.9% (active).
As to `CCN1C(=O)N(CC)C2C1NC(=S)N2/N=C/C=C/c1ccccc1` (configuration not stated), the growth was 3.7% (active).
Take `COCCOc1ccc(-c2csc(NC(C)=O)n2)cc1NS(=O)(=O)c1cccc2c(N(C)C)cccc12`: the growth was 90.3%.
As to `CCN1C(=O)N(CC)C2SC(N/N=C/c3ccccc3F)=NC21` (configuration not stated), the growth is 40.4%.
As for `O=c1c2cc(Cl)ccc2oc2ccc(OCCCCCN3CCCCCC3)cc12`, the figure is 74.1%.
In the case of `CCCn1c(=O)c2c(nc(-c3cccc(OCCCCl)c3)n2C)n(CCC)c1=O`, the growth was 23.6%.
On to `COc1c(C(=O)/C=C/c2ccc(C)o2)c(O)cc2occc12`, for which the growth was 30.7%.
